This is a sample that favours compounds with a hit; in the whole collection about 4.2% have one here.
DAX1 StAR inh: inhibitors of DAX1 repression of SF-1 activated StAR promoter. HEK293T StAR-luciferase reporter, SF-1/DAX-1 repression relief. inhibition, % at 6.8 µM. 370,000 tested, 1.1% active. AID 652010;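 active = inhibition above the mean over all tested compounds plus 3 SD, cut at about 3.6% in these data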;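 also: higher inhibition means more luminescence from relief of DAX-1 repression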
hgDAF12 agonist: activates the H. glycines DAF-12 receptor ligand-binding domain; HEK293 GAL4-hgDAF12 UAS-luciferase reporter, agonist luminescence; normalized to butyrate control; activation, % at 6.8 µM; 370,000 tested, 1.8% active; AID 687014;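 active = activation above a cutoff set at the mean of all screened compounds plus 3 SD, cut at about 10% in these data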
hcDAF-12 act: activates DAF-12 receptor from parasite H. contortus; HEK293 hcDAF-12 lit1-tk-luc reporter, luminescence; 0% DMSO, 100% Δ7-dafachronic acid; activation, % at 6.8 µM; 370,000 tested, 1.4% active; AID 652067;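 active = activation above the mean of all tested compounds plus 3 SD, cut at about 5.5% in these data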
ssDAF-12 act: activators of S. stercoralis DAF-12 nuclear receptor | 370,000 tested, 1% active | HEK293 ssDAF-12/GRIP1 lit1-tk-luc reporter, luminescence; % of 3 µM dafachronic acid response | AID 652126 | activation, % at 6.8 µM;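 active = activation above the mean over all tested compounds plus 3 SD, cut at about 0.9% in these data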
esBAF inh: inhibitors of esBAF chromatin remodeling in mouse ES cells; Bmi1-luciferase knock-in reporter, 24 h; 100% = twice the neutral-well signal; reporter increase, % at 12.5 µM; 350,000 tested, 2% active; AID 602393; in the data active = activation above about 40%;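 also: a rise in the Bmi1 reporter signal indicates esBAF inhibition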
Wnt act: Wnt/beta-catenin pathway activation. activation, % at 9.35 µM. 300,000 tested, 1.2% active. AID 743398. Wnt/beta-catenin reporter cell assay, activator, plate reader; in the data active = activation above about 30%, passing the limit was not always enough
Of the large screens only hits and unclear results are named; the others gave an inactive call.

CN(C)/C=C1/C(=O)N(c2ccc([N+](=O)[O-])cc2)N=C1c1ccccc1	none (no result: esBAF inh, Wnt act)
Cc1noc(C)c1S(=O)(=O)N(C)C[C@@H]1Oc2ccc(NC(=O)NC3CCCCC3)cc2CC(=O)N([C@@H](C)CO)C[C@@H]1C	none (no result: DAX1 StAR inh, hgDAF12 agonist, hcDAF-12 act, ssDAF-12 act, Wnt act)
C[C@@H]1CN([C@H](C)CO)C(=O)c2cc(-c3ccccc3F)cnc2O[C@@H]1CN(C)Cc1ccccc1	none (no result: DAX1 StAR inh, hgDAF12 agonist, hcDAF-12 act, ssDAF-12 act, Wnt act)
O=C(CCc1nnc(-c2ccccc2)o1)NCC1CCN(C2CCCC2)CC1	none (no result: esBAF inh)
CN(CC(=O)N1CCCCCC1)S(=O)(=O)c1ccc(F)cc1	esBAF inh 54
CC(C)C(=O)Nc1cccc(-c2cn3ccsc3n2)c1	none
Cc1ccc(-c2ccc3c(c2)O[C@H](CN(C)C)[C@H](C)CN([C@@H](C)CO)S3(=O)=O)cc1	none (no result: DAX1 StAR inh, hgDAF12 agonist, hcDAF-12 act, ssDAF-12 act, Wnt act)
CC(=O)N=C(N)Sc1nc2ccccc2[nH]1	hgDAF12 agonist 11, hcDAF-12 act 5.9, esBAF inh 69, Wnt act 61
O/N=C(/CCc1ccccc1)c1ccc2c(c1)OCCO2	hgDAF12 agonist 11, esBAF inh 46
O=C(Cn1cnc2ccccc2c1=O)N1CCN(S(=O)(=O)c2ccc(F)cc2)CC1	DAX1 StAR inh 3.6
COc1cccc(OC)c1C(=O)Nc1ccc2c(c1)Cc1ccccc1-2	hcDAF-12 act 6.4 (no result: esBAF inh)
CC(C)N(CCn1cnc2c([nH]c3ccccc32)c1=O)C(C)C	hcDAF-12 act 6.1 (no result: esBAF inh)
Cc1ccc(C(=O)N2c3ccccc3N=C(c3ccccc3)C2C(=O)NC(C)C)cc1 (configuration not stated)	ssDAF-12 act 1.0 (no result: esBAF inh)
O=C(N[C@H]1CC[C@@H](CC(=O)N2CCOCC2)O[C@@H]1CO)c1ccccn1	none (no result: DAX1 StAR inh, hgDAF12 agonist, hcDAF-12 act, ssDAF-12 act, Wnt act)
O=C(/C=C/c1ccc(Cl)c([N+](=O)[O-])c1)Nc1cccnc1	esBAF inh 53
Cc1ccc(C(=O)NCCc2ccccc2)cc1S(=O)(=O)N1CCOCC1	esBAF inh 68
O=c1cc(-c2ccccc2Cl)oc2cccc(O)c12	none
CC1Cc2ccccc2N1C(=O)COC(=O)/C=C/c1ccc(F)cc1 (configuration not stated)	none
Cc1ccc(-c2cc3nc4c(c(=O)n3[nH]2)CCCC4)cc1	none
CCCOc1cccc(C(=O)Nc2ccc(Br)cc2F)c1	hgDAF12 agonist 11 (no result: Wnt act)
Nc1cc(-c2ccc(Cl)cc2)nn1-c1ccccc1	esBAF inh 58.0, Wnt act 48.6
CCOCCCNC(=O)c1cccc(OC2CCN(S(C)(=O)=O)CC2)c1	esBAF inh 67
CC(C)NC(=O)c1cc2ccccc2o1	none
O=C(C[C@H]1C=C[C@@H](NC(=O)Nc2cc(F)ccc2F)[C@H](CO)O1)NCc1ccc2c(c1)OCO2	none (no result: DAX1 StAR inh, hgDAF12 agonist, hcDAF-12 act, ssDAF-12 act, Wnt act)
COc1cccc(NC(=O)C(=O)NCC2CCCN2S(=O)(=O)c2ccccc2)c1 (configuration not stated)	esBAF inh 79, Wnt act 43
Nc1cc(Cl)ccc1C(=O)OCC(=O)NCc1cccs1	esBAF inh 53
C[C@@H]1CN([C@H](C)CO)C(=O)c2cc(C#CC3CCCCC3)cnc2O[C@H]1CN(C)S(C)(=O)=O	none (no result: DAX1 StAR inh, hgDAF12 agonist, hcDAF-12 act, ssDAF-12 act, Wnt act)
CCCc1nnc(NC(=O)CCC(=O)N2CCN(S(=O)(=O)c3ccc(C)cc3)CC2)s1	ssDAF-12 act 1.1 (no result: esBAF inh)
O=C(N=Nc1c(O)[nH]c2ccccc12)c1ccc2c(c1)OCO2	hgDAF12 agonist 13, Wnt act 46 (no result: esBAF inh)
CCCCC(=O)Nc1cc(C(=O)NCCc2ccccc2)ccc1Cl	DAX1 StAR inh 4.4, esBAF inh inconclusive (no result: Wnt act)
CC(=O)N1CCN(c2nc3ccc(Br)cc3s2)CC1	esBAF inh 54.2
COc1ccccc1C(=O)Nc1ccc2c3c(cccc13)CC2	esBAF inh 62 (no result: Wnt act)
O=C(Nc1cccc(F)c1)Nc1ccc2c(c1)CCC2	esBAF inh 64, Wnt act 34
COc1ccc(C#Cc2ccc3c(c2)[C@H]2[C@H](CCN2C(=O)Nc2ccc(C(F)(F)F)cc2)[C@@H](CO)N3C)cc1	none (no result: DAX1 StAR inh, hgDAF12 agonist, hcDAF-12 act, ssDAF-12 act, Wnt act)
COc1ccc(-n2ncc3c(NCc4ccccn4)ncnc32)cc1	none (no result: Wnt act)
Fc1ccc2cc(-c3ccccc3)ncc2c1	esBAF inh 61, Wnt act 33
COc1ccc(-c2ccc3c(c2)O[C@H](CN(C)Cc2ccccc2C(=O)O)[C@H](C)CN([C@H](C)CO)S3(=O)=O)cc1	none (no result: DAX1 StAR inh, hgDAF12 agonist, hcDAF-12 act, ssDAF-12 act, Wnt act)
O=C(NCC1CCCN1S(=O)(=O)c1cccs1)C(=O)Nc1ccccc1Cl (configuration not stated)	esBAF inh 51
O=C(Nc1nccs1)C1(C(=O)C2CC2)CC(c2ccccn2)=NO1 (configuration not stated)	ssDAF-12 act 1.0 (no result: esBAF inh, Wnt act)
CC(=O)N[C@@H]1CC[C@H](CC(=O)NCC2CCCCC2)O[C@@H]1CO	none (no result: DAX1 StAR inh, hgDAF12 agonist, hcDAF-12 act, ssDAF-12 act, Wnt act)
CC(/C=N/NC(=O)Cc1cccs1)=C\c1ccccc1	none (no result: esBAF inh, Wnt act)
C[C@H](NC(=O)C[C@@H]1C[C@H]2c3cc(NC(=O)C4CCC4)ccc3O[C@H]2[C@H](CO)O1)c1ccccc1	none (no result: DAX1 StAR inh, hgDAF12 agonist, hcDAF-12 act, ssDAF-12 act, Wnt act)
CSCCC(NC(=O)c1ccco1)C(=O)Nc1ccc(C)cn1 (configuration not stated)	DAX1 StAR inh 3.8
